Data on 42 compounds can be found in article PMC4336329 (PLoS ONE, 2015).

Out of some 310,000 compounds screened, about 14,000 (4.5%) showed an effect of 50% or more. The effect is printed as a negative number. The full list was thinned out, with strong results kept by preference.
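Note: peak tail current of the secondary pulse compared with the same well before compound.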

human ether-à-go-go-related gene (hERG) potassium channel, sequence (Q12809 whole entry, looked up): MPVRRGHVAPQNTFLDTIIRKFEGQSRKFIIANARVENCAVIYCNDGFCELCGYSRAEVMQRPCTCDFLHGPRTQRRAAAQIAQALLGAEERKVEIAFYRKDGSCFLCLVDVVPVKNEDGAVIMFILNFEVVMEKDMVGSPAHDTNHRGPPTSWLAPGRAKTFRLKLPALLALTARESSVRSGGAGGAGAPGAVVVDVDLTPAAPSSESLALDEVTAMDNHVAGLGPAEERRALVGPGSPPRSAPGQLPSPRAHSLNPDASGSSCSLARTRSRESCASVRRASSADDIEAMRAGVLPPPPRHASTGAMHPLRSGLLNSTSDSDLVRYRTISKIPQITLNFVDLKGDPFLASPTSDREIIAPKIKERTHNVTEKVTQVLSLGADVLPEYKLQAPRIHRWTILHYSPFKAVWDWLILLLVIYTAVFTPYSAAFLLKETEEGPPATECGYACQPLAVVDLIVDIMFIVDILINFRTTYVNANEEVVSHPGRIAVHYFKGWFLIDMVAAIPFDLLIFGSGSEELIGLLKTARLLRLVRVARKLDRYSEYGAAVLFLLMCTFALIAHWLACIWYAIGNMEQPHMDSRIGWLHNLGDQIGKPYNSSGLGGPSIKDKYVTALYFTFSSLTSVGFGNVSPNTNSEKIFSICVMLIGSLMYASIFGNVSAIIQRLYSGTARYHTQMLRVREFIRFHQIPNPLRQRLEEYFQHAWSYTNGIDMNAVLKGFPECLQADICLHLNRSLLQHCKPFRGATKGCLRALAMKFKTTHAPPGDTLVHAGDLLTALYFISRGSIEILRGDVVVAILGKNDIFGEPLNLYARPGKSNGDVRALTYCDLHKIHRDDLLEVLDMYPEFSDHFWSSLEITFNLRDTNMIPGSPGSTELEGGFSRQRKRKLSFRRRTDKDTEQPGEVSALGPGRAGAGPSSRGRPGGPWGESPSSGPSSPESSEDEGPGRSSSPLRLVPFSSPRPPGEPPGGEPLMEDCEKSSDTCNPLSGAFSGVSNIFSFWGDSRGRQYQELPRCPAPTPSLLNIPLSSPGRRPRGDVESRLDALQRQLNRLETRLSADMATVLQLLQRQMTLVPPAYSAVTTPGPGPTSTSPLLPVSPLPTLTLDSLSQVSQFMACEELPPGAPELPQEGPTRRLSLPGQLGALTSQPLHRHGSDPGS

This experiment concerns the target human ether-à-go-go-related gene (hERG) potassium channel (human, UniProt Q12809). The experiment can be described thus: primary screen, population patch clamp on CHO cells stably expressing hERG; higher = less effect of the substance.
With `O=C(c1cccc(-n2cnnn2)c1)N1CCOCC1`, the “hERG current change (%, negative = inhibition) at 10uM” value worked out at -8.49%.

For `O=C(CCC(=O)c1ccc(F)cc1)Nc1ccccc1Cl`, the “hERG current change (%, negative = inhibition) at 10uM” value is on record as 1.71%.

Regarding `CCOC(=O)C(C)Oc1ccc(OCc2ccccc2)cc1` (stereo not drawn), the “hERG current change (%, negative = inhibition) at 10uM” value is given as 20.1%.

As to `CN(CC(=O)Nc1ccc(F)c(F)c1F)C(=O)C1CCCC1`, the “hERG current change (%, negative = inhibition) at 10uM” value is 1.05%.

With `O=C(C[n+]1cc(Br)cc2ccccc21)c1ccccc1.[Br-]`, the “hERG current change (%, negative = inhibition) at 10uM” value is -21.7%.

With `CCOC(=O)c1ccc(-[n+]2c(-c3ccccc3)cc(-c3ccccc3)cc2-c2ccccc2)cc1.[O-][Cl+3]([O-])([O-])[O-]`, the “hERG current change (%, negative = inhibition) at 10uM” value is on record as -77.9%.

In the case of `COc1cccc(NC(=O)NNS(=O)(=O)c2ccc(OC)cc2OC)c1`, the “hERG current change (%, negative = inhibition) at 10uM” value is reported as -3%.

With `CC(C)CN(C(=O)COC(=O)C(C)N1C(=O)c2ccccc2C1=O)c1c(N)n(Cc2ccccc2)c(=O)[nH]c1=O` (stereo not drawn), the “hERG current change (%, negative = inhibition) at 10uM” value is recorded as -7.78%.

Consider `Cc1ccccc1Nc1nc(N)nc(CCl)n1`, for which the “hERG current change (%, negative = inhibition) at 10uM” value was 10.5%.

For the compound `NC(=O)CCCn1c(C(=O)c2ccc(Cl)cc2)c2ccc([N+](=O)[O-])cc2[n+]1[O-]`, the “hERG current change (%, negative = inhibition) at 10uM” value was -74.1%.

As to `OC(COc1ccc(OCC(O)CN2CCN(Cc3ccccc3)CC2)cc1)CN1CCN(Cc2ccccc2)CC1` (stereo not drawn), the “hERG current change (%, negative = inhibition) at 10uM” value is recorded as 5.65%.

Regarding `Cc1cccc(C)c1NC(=O)c1cccc2c1C(=O)N(C1CCCCC1)C2`, the “hERG current change (%, negative = inhibition) at 10uM” value is recorded as -7.01%.

As for `Clc1ccc(Cl)c(OCCN2CCCC2)c1`, the “hERG current change (%, negative = inhibition) at 10uM” value is given as -38.8%.

Take `O=C(NC1CCCCCC1)c1cc2c(=O)n3ccccc3nc2s1`: the “hERG current change (%, negative = inhibition) at 10uM” value is 0.251%.

`CCOc1c(CNCCCSc2nc(C)cc(C)n2)cccc1OC.Cl`: the “hERG current change (%, negative = inhibition) at 10uM” value turned out to be -11.1%.

For the compound `O=[N+]([O-])c1ccc(Cc2ccccn2)cc1`, the “hERG current change (%, negative = inhibition) at 10uM” value was determined as -15.7%.

In the case of `C=CCCC1(C)C(=O)N(c2ccccc2)c2ccccc21` (stereo not drawn), the “hERG current change (%, negative = inhibition) at 10uM” value was -3.56%.

For the compound `CCOC(=O)N1CCC(Nc2c(OCC)c(=O)c2=O)CC1`, the “hERG current change (%, negative = inhibition) at 10uM” value is reported as 3.96%.

On to `CC(=O)Nc1ccc(CN2CCN(CC(C)C)C(CCO)C2)cc1` (stereo not drawn), for which the “hERG current change (%, negative = inhibition) at 10uM” value was 2.2%.

`Cn1c(C(=O)NCc2cccnc2)cc2sc(Cl)cc21`: the “hERG current change (%, negative = inhibition) at 10uM” value is reported as -43.9%.

On to `CCOc1ccc(CCNC(=O)COC(=O)C2CCN(c3ccc(C(F)(F)F)cn3)CC2)cc1OCC`, for which the “hERG current change (%, negative = inhibition) at 10uM” value amounted to -10.9%.

For `COc1cc(OC)c(C2SCCS2)c(OC)c1`, the “hERG current change (%, negative = inhibition) at 10uM” value is 2.14%.

For the compound `O=C(NCCOC(=O)c1ccccc1)c1ccccc1`, the “hERG current change (%, negative = inhibition) at 10uM” value is 10.2%.

In the case of `CC(C)CCn1c(N2CCC(C(N)=O)CC2)nc2c1c(=O)[nH]c(=O)n2C`, the “hERG current change (%, negative = inhibition) at 10uM” value was determined as 11.1%.

With `COc1ccccc1/C=C/C(=O)OCC(=O)c1cc(C)n(C)c1C`, the “hERG current change (%, negative = inhibition) at 10uM” value was -0.348%.

On to `FC(F)(F)c1cccc(NC(=S)N2CCN(c3cccc(C(F)(F)F)c3)CC2)c1`, for which the “hERG current change (%, negative = inhibition) at 10uM” value was 16.6%.

`CC1CCCN(CCCOc2ccc([N+](=O)[O-])cc2)C1.O=C(O)C(=O)O` (stereo not drawn): the “hERG current change (%, negative = inhibition) at 10uM” value is recorded as -74.7%.

For `CCC(C(=O)NCCCN(CC)Cc1ccccc1)n1nc(C)c2sc3ccccc3c2c1=O` (stereo not drawn), the “hERG current change (%, negative = inhibition) at 10uM” value is recorded as -68.1%.

On to `O=C(N/C(=C/C=C/c1ccccc1)C(=O)N1CCOCC1)c1ccccc1Cl`, for which the “hERG current change (%, negative = inhibition) at 10uM” value amounted to -16.6%.

Consider `COc1ccccc1C(=O)C1CCCN(C(=O)c2ccccn2)C1` (stereo not drawn), for which the “hERG current change (%, negative = inhibition) at 10uM” value was 12.4%.

Regarding `O=C1CC(c2ccccc2)CC(O)=C1C=NCCN1CCNCC1` (stereo not drawn), the “hERG current change (%, negative = inhibition) at 10uM” value is given as 9.28%.

For the compound `COCc1nc2ccccc2n1CCc1ccccc1`, the “hERG current change (%, negative = inhibition) at 10uM” value is listed as -33.6%.

For the compound `COC(=O)c1cc(Br)c(=O)n(-c2ccc(OC)cc2)c1`, the “hERG current change (%, negative = inhibition) at 10uM” value is listed as -0.31%.

As for `Cc1ccc(SCC(=O)N2CCOCC2)cc1`, the “hERG current change (%, negative = inhibition) at 10uM” value was found to be 4.71%.

Regarding `CCOC(=O)Cn1c(-c2ccccc2)ccc(C#N)c1=O`, the “hERG current change (%, negative = inhibition) at 10uM” value is reported as 8.28%.

With `O=C(Nc1cccc(-c2ccc(N3CCOCC3)nn2)c1)c1ccccc1`, the “hERG current change (%, negative = inhibition) at 10uM” value is listed as -30.8%.

`CC(=O)Nc1ccc(SC[C@H](CC(C)C)N2CCN(CCc3ccccc3)CCC2=O)cc1`: the “hERG current change (%, negative = inhibition) at 10uM” value is -59.1%.

Regarding `Cc1nn(C)c(Cl)c1CN1CCC(CO)(CCOc2ccccc2)CC1`, the “hERG current change (%, negative = inhibition) at 10uM” value is -54.7%.

With `NC(=O)CSc1nc2scc(-c3ccc(Cl)cc3)c2c(=O)n1Cc1ccccc1`, the “hERG current change (%, negative = inhibition) at 10uM” value is on record as 33.1%.

For the compound `COc1ccc(C2C(C(=O)OCC(=O)Nc3ccc(C)cc3)CCC(=O)N2c2ccc(OC)cc2)cc1` (stereo not drawn), the “hERG current change (%, negative = inhibition) at 10uM” value is -62.4%.

As to `CCOC(=O)c1c[nH]c2c(C)cc(C)cc2c1=O`, the “hERG current change (%, negative = inhibition) at 10uM” value is -0.349%.

As for `CCCc1cc(CNC(=O)C2CCC(=O)N(CCc3cccc(F)c3)C2)on1` (stereo not drawn), the “hERG current change (%, negative = inhibition) at 10uM” value is -49.6%.
